13 compounds from PubChem BioAssay can be followed below.

Assay [1] can be described thus: NFkB reporter suppression in cystic fibrosis bronchial cells – cell-based, uHTS hits, panel, cytotoxicity readout, dose response (AID 624344). The following applies: CF bronchial epithelial cells, PAF-induced NFkB reporter inhibition, with PAF, run 1; at 79 µM (top of the series) unless noted.
Experiment in assay [2]: as above
The conditions noted are these: CF bronchial epithelial cells, PAF-induced NFkB reporter inhibition, with PAF, run 2; at 79 µM (top of the series) unless noted.

Assay [3] deals with PEG-3 (UniProt Q6IN02). The experiment in a line: inhibition of PEG-3 promoter-driven reporter – cell-based, HeLa, luciferase, CREF/GAPDH counter-screen panel, dose response (AID 624167). The conditions noted are these: CREF/GAPDH counter-screens; HeLa PEG-Prom luciferase reporter, overnight, run 1, dose range 1, at 100 µM (top of the series) unless noted.
Chain of PEG-3 (Q6IN02 whole entry, looked up): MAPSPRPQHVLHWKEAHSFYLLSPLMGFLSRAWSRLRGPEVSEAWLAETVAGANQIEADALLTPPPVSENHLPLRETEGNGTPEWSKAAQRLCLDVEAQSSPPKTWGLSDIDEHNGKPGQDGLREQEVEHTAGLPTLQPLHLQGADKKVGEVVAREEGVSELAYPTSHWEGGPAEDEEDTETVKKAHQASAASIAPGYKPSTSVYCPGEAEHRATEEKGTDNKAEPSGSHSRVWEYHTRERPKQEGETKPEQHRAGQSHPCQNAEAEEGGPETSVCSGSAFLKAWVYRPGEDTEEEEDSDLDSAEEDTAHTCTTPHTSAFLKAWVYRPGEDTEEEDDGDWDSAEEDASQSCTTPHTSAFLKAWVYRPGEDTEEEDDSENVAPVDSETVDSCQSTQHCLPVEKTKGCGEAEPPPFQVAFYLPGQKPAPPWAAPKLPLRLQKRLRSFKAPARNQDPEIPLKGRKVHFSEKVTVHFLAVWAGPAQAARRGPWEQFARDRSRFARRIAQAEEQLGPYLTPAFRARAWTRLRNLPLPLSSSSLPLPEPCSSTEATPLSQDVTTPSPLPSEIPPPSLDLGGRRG
The target of assay [4] is PEG-3 (UniProt Q6IN02). The assay is described as above. The conditions noted are these: CREF/GAPDH counter-screens; HeLa PEG-Prom luciferase reporter, overnight, run 2, dose range 1, at 100 µM (top of the series) unless noted. In general terms: The purpose of a counterscreen is to sort out artefacts and off-target activity.
Assay [5] concerns the target Tumor necrosis factor receptor superfamily member 10B (Homo sapiens) (UniProt O14763). Put plainly: viability loss of caspase-8 NB7 cells with TRAIL – with/without TRAIL, luminescence panel, confirmation (AID 651596). The following applies: NB7 neuroblastoma + caspase-8, TRAIL sensitization, NB7 Caspase-8, with TRAIL, mean of runs, at 10 µM, stronger effect = higher value.
Experiment in assay [6]: as above
The following applies: NB7 neuroblastoma + caspase-8, without TRAIL, NB7 Caspase-8, without TRAIL, mean of runs, at 10 µM.

Chain of Tumor necrosis factor receptor superfamily member 10B (Homo sapiens) (O14763 whole entry, looked up): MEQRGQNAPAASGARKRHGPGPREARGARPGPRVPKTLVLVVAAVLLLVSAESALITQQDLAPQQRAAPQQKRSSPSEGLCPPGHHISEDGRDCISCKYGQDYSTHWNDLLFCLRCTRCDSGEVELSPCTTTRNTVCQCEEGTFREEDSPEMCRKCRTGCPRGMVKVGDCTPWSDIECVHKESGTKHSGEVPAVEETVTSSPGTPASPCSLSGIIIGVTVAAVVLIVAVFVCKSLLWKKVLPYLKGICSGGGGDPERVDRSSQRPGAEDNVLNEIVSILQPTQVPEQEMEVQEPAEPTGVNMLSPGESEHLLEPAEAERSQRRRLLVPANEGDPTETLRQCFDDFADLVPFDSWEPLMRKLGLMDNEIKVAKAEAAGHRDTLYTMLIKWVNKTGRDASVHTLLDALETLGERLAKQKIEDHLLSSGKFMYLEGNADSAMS

Regarding `COc1ccc(CN2C[C@H]3CCCN3c3cc(Br)ccc3S2(=O)=O)cc1`, the inhibition (usually the relative decrease from the control value, in per cent) in assay [1] stood at 74.6%; in assay [2], 92.2%.

On to `Cc1ccc2sc(N(CCCN(C)C)C(=O)c3ccc(S(=O)(=O)N4CCc5ccccc5C4)cc3)nc2c1C`, for which the values for the inhibition in assay [3] and in assay [4] were 82.2% and 74.5%, respectively. Further, the values for the activity in assay [5] and in assay [6] were 75% and 87%, respectively.

For the compound `Nc1nccc(-c2ccc(-n3cnc4ccccc43)cc2)n1`, the inhibition in assay [1] came to 101%; in assay [2], 108%.

With `COc1ccc(Nc2nccc(-c3cccc(N)c3)n2)cc1`, the inhibition in assay [1] stood at 103%; in assay [2], 117%.

On to `Cc1ccc(N(Cc2cc(=O)[nH]c3ccccc23)C(=O)CCl)c(C)c1`, for which the inhibition in assay [3] amounted to 101%; in assay [4] it was 99.2%. For the same compound, the figures for the activity in assay [5] and in assay [6] were 96.8% and 96.5%, respectively.

For the compound `Cc1ccc2sc(N(CCCN(C)C)C(=O)c3ccc(S(=O)(=O)N(C)Cc4ccccc4)cc3)nc2c1C`, the inhibition in assay [3] is 102%; in assay [4] it was 99.1%. For the same compound, the activity in assay [5] was determined as 44%; in assay [6] it was 32.9%.

On to `Cc1cc2sc3ccc(C#CC4(O)CCCCC4)cc3c(=O)c2cc1C`, for which the inhibition in assay [3] was 84.2%; in assay [4] it was 93.8%. Also, the values for the activity in assay [5] and in assay [6] were 91.2% and 90.1%, respectively.

Turning to `Cc1ccc(NC(=O)c2cc(C(=O)c3cc(Cl)ccc3O)cn(-c3ccc(C)cc3)c2=O)cc1`, the inhibition in assay [1] stood at 65.5%; in assay [2], 96.9%.

For the compound `O=c1cc(-c2ccccc2Cl)oc2c([N+](=O)[O-])c(O)cc(O)c12`, the inhibition was determined as 101% in assay [1] and 109% in assay [2].

With `Cc1noc(-c2ccc(Cl)cc2)c1C(=O)O/N=C(\N)c1ccc(C(C)(C)C)cc1`, the inhibition in assay [3] came to 99.2%; in assay [4], 101%. For the same compound, the activity in assay [5] turned out to be 99.3%; in assay [6], 97.5%.

As for `COCCn1c(C)cc(C(=O)COC(=O)c2ccccc2Br)c1C`, the inhibition in assay [3] was found to be 95.9%; in assay [4], 94.1%. The figures for the activity in assay [5] and in assay [6] were 79.5% and 76.5%, respectively.

With `COc1ccccc1N(C(=O)CCl)c1cn(C(C)=O)c2ccccc12`, the inhibition is 98.1% in assay [3] and 102% in assay [4]. Also, the activity in assay [5] came out at 99.5%; in assay [6], 98.3%.

`Cc1ccnc(Nc2nc(-c3sc(C)nc3C)cs2)c1`: the results for the inhibition in assay [1] and in assay [2] were 107% and 104%, respectively.
